Of roughly 8,800 targets only a part is listed; those with a hit were picked by preference. About 0.5% of all pairs of compound and target were hits.
How the values were obtained:
Experiment in all cases: log2 fold change, soluble protein after heating vs DMSO (PISA); higher = thermal stabilisation; K562 lysate, 10 uM; active = over 0.2 and 3.5 SD of the protein, either way, in both replicates (recomputed)
nilotinib = compound: Cc1cn(-c2cc(NC(=O)c3ccc(C)c(Nc4nccc(-c5cccnc5)n4)c3)cc(C(F)(F)F)c2)cn1 [nilotinib]
Outline: (§1)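 Quantification was by TMTpro 16plex LC-MS/MS with equalised channel sums, applied to the supernatant after 21,000xg for 90 min. Samples were crude K562 extract at 1 mg/mL protein in PBS pH 7.4 with 1 mM MgCl2, treated with 10 μM compound for 30 min, heated for 3 min across 48°C-58°C, pooled and brought to 0.5% NP-40 at 4°C. Values are log-two fold changes in thermal stability relative to solvent controls, from duplicates.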

[1] = compound: Cc1nc(Nc2n[nH]c3c2CN(C(=O)N[C@H](CN(C)C)c2ccccc2)C3(C)C)c2sccc2n1
Outline: as §1

dasatinib = compound: Cc1nc(Nc2ncc(C(=O)Nc3c(C)cccc3Cl)s2)cc(N2CCN(CCO)CC2)n1 [dasatinib]
Outline: as §1

[2] = compound: Cc1ncc(-c2ccnc(Nc3ccc(S(C)(=O)=O)cc3)n2)n1C(C)C
Outline: as §1

[3] = compound: Cn1cc(-c2ccc3c(c2)CCN3C(=O)Cc2cccc(C(F)(F)F)c2)c2c(N)ncnc21
Outline: as §1

quisinostat = compound: Cn1cc(CNCC2CCN(c3ncc(C(=O)NO)cn3)CC2)c2ccccc21 [quisinostat]
Outline: as §1

tipifarnib = compound: Cn1cncc1[C@@](N)(c1ccc(Cl)cc1)c1ccc2c(c1)c(-c1cccc(Cl)c1)cc(=O)n2C [tipifarnib]
Outline: as §1

[4] = compound: NC(=O)Nc1cc(-c2cccc(F)c2)sc1C(=O)N[C@H]1CCCNC1
Outline: as §1

[5] = compound: NC(=O)c1cnc(N[C@@H]2CCCC[C@@H]2N)nc1Nc1cccc(-n2nccn2)c1
Outline: as §1

[6] = compound: NC1(c2ccc(-c3nc4ccn5c(=O)[nH]nc5c4cc3-c3ccccc3)cc2)CCC1
Outline: as §1

Measured: log2 fold change

NUP133 (UniProt Q8WUM0)
inactive: nilotinib 0.023 | [1] -0.006 | dasatinib -0.026 | [2] 0.019 | [3] 0.056 | quisinostat -0.092 | tipifarnib -0.039 | [4] 0.006 | [5] 0.005 | [6] -0.016

NELFA (UniProt Q9H3P2)
UniProt Q9H3P2, sequence (Q9H3P2 whole entry, looked up): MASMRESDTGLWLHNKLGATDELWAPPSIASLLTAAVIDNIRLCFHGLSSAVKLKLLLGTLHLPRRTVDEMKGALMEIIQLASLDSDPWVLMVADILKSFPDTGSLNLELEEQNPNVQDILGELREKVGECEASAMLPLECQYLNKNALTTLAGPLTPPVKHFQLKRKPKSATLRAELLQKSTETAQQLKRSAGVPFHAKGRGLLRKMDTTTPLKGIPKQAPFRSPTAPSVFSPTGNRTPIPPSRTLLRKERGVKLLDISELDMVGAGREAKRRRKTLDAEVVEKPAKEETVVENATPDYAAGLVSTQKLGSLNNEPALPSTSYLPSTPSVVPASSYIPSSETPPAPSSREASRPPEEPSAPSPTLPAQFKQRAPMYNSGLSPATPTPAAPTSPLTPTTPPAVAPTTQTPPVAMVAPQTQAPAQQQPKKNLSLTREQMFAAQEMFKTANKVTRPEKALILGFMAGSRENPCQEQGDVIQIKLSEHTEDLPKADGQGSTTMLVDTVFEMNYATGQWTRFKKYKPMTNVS
inactive: nilotinib -0.018 | [1] -0.01 | dasatinib -0.064 | [2] -0.02 | [3] -0.009 | quisinostat -0.007 | tipifarnib 0.024 | [4] 0.03 | [5] 0.048 | [6] -0.014

OARD1 (UniProt Q9Y530)
inactive: nilotinib 0.015 | [1] 0.016 | dasatinib -0.031 | [2] 0.005 | [3] 0.071 | quisinostat -0.004 | tipifarnib -0.014 | [4] 0.036 | [5] -0.009 | [6] -0.006

NNMT (UniProt P40261)
UniProt P40261, sequence (P40261 whole entry, looked up): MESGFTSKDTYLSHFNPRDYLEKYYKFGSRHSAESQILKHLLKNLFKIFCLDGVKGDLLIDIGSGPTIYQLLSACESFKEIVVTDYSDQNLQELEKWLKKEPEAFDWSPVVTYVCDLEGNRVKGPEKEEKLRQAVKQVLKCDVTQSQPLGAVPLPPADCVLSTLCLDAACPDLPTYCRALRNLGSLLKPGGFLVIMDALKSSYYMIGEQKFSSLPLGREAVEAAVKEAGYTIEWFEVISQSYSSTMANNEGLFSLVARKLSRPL
inactive: nilotinib -0.044 | [1] -0.01 | dasatinib 0.058 | [2] 0.03 | [3] 0.003 | quisinostat -0.145 | tipifarnib -0.008 | [4] 0.004 | [5] 0.035 | [6] -0.033

MRPS18A isoform 2 (UniProt Q9NVS2)
inactive: nilotinib 0.031 | [1] -0.022 | dasatinib -0.054 | [2] -0.033 | [3] 0.006 | quisinostat -0.012 | tipifarnib -0.026 | [4] 0.036 | [5] 0.014 | [6] -0.065

NOC2L (UniProt Q9Y3T9)
inactive: nilotinib 0.027 | [1] 0.022 | dasatinib -0.03 | [2] -0.046 | [3] -0.052 | quisinostat -0.082 | tipifarnib -0.087 | [4] 0.058 | [5] 0.014 | [6] -0.019

MTA2 (UniProt O94776)
inactive: nilotinib 0.001 | [1] 0.017 | dasatinib -0.019 | [2] -0.011 | [3] 0.046 | quisinostat -0.062 | tipifarnib -0.007 | [4] 0.03 | [5] -0.002 | [6] 0.001

NDUFS1 isoform 2 (UniProt P28331)
inactive: nilotinib 0.005 | [1] -0.001 | dasatinib 0.013 | [2] -0.021 | [3] 0.009 | quisinostat 0.112 | tipifarnib -0.002 | [4] -0.018 | [5] 0.003 | [6] 0.006

MYOM1 (UniProt P52179)
inactive: nilotinib -0.127 | [1] -0.078 | dasatinib 0.058 | [2] 0.039 | [3] 0.023 | quisinostat 0.115 | tipifarnib 0.01 | [4] 0.083 | [5] -0.016 | [6] -0.035

MSH3 (UniProt P20585)
UniProt P20585, sequence (P20585 whole entry, looked up): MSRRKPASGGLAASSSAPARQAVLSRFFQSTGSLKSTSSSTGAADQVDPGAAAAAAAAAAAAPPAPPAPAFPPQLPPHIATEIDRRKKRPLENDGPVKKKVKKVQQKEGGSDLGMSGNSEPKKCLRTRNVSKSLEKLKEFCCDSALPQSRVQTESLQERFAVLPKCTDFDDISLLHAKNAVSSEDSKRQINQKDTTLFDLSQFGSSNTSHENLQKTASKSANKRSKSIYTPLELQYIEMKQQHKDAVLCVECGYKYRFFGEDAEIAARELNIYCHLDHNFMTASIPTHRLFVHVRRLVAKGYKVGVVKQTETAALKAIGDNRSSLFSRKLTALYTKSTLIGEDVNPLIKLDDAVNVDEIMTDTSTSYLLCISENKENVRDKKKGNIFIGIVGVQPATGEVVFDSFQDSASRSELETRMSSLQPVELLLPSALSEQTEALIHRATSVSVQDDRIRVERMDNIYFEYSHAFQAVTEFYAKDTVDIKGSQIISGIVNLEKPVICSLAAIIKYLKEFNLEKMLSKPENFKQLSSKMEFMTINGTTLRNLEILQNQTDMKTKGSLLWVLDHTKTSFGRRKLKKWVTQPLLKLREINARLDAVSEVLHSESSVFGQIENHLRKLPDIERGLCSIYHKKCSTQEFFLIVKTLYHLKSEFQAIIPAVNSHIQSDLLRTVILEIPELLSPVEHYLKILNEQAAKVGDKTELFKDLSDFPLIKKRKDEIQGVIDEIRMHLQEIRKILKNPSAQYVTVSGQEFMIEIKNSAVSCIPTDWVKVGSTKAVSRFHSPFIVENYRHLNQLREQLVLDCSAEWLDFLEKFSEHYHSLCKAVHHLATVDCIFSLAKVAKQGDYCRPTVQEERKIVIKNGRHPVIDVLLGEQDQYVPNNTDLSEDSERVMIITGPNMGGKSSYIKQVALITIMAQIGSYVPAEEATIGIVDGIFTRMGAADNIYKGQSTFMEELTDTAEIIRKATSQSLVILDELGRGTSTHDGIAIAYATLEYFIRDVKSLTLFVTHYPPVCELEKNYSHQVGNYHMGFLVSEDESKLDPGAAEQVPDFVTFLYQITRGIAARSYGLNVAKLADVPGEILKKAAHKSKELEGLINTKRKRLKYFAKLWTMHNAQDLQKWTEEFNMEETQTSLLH
inactive: nilotinib -0.007 | [1] 0.034 | dasatinib -0.03 | [2] 0.028 | [3] 0.014 | quisinostat -0.037 | tipifarnib -0.001 | [4] -0.003 | [5] 0.011 | [6] -0.035

MYCBP2 (UniProt O75592)
inactive: nilotinib 0.028 | [1] -0.013 | dasatinib -0.038 | [2] -0.013 | [3] 0.015 | quisinostat -0.116 | tipifarnib -0.008 | [4] 0.019 | [5] 0.012 | [6] -0.013

NOB1 (UniProt Q9ULX3)
UniProt Q9ULX3, sequence (Q9ULX3 whole entry, looked up): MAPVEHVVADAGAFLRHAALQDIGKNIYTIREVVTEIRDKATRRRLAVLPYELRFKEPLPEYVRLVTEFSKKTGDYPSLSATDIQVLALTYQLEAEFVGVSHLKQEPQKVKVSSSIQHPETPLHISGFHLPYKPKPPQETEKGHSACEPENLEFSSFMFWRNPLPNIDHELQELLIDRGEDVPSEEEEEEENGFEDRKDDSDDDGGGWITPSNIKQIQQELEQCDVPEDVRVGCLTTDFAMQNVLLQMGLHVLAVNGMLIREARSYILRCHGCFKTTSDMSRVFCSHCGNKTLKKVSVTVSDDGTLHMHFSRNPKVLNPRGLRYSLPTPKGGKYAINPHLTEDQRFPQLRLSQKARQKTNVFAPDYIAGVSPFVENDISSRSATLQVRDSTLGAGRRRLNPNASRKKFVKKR
inactive: nilotinib 0.018 | [1] -0.026 | dasatinib 0.004 | [2] -0.066 | [3] 0.044 | quisinostat 0.041 | tipifarnib 0 | [4] 0.043 | [5] -0.018 | [6] 0.058

NACC1 (UniProt Q96RE7)
inactive: nilotinib -0.013 | [1] 0.031 | dasatinib -0.006 | [2] -0.007 | [3] 0.022 | quisinostat -0.024 | tipifarnib -0.008 | [4] -0.04 | [5] 0.022 | [6] 0.015

MT-CYB (UniProt P00156)
UniProt P00156, sequence (P00156 whole entry, looked up): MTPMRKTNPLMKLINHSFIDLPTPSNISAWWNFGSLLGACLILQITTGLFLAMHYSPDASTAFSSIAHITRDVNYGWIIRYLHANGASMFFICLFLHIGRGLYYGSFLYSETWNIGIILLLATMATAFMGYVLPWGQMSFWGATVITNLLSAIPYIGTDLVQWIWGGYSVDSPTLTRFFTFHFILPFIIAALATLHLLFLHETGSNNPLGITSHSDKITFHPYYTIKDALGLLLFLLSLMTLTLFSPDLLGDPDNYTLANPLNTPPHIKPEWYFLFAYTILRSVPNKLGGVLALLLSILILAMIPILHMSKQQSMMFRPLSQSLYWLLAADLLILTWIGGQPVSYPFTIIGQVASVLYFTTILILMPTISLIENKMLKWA
inactive: nilotinib 0.063 | [1] -0.081 | dasatinib 0.16 | [2] 0.011 | [3] 0 | quisinostat -0.131 | tipifarnib -0.184 | [4] -0.003 | [5] -0.037 | [6] -0.06

OSGEP (UniProt Q9NPF4)
UniProt Q9NPF4, sequence (Q9NPF4 whole entry, looked up): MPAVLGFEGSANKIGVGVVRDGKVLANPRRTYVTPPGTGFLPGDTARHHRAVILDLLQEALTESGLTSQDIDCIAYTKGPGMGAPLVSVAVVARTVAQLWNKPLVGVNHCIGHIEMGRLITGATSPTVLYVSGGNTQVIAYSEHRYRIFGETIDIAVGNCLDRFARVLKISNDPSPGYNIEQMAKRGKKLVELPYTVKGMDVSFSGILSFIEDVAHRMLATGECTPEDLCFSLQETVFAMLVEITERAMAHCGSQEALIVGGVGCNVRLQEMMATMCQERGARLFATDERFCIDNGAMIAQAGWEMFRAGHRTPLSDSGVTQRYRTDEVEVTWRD
inactive: nilotinib -0.005 | [1] 0.008 | dasatinib 0.002 | [2] 0.018 | [3] 0.025 | quisinostat -0.006 | tipifarnib 0.026 | [4] -0.012 | [5] -0.027 | [6] 0.03

NUP205 (UniProt Q92621)
UniProt Q92621, sequence (Q92621 whole entry, looked up): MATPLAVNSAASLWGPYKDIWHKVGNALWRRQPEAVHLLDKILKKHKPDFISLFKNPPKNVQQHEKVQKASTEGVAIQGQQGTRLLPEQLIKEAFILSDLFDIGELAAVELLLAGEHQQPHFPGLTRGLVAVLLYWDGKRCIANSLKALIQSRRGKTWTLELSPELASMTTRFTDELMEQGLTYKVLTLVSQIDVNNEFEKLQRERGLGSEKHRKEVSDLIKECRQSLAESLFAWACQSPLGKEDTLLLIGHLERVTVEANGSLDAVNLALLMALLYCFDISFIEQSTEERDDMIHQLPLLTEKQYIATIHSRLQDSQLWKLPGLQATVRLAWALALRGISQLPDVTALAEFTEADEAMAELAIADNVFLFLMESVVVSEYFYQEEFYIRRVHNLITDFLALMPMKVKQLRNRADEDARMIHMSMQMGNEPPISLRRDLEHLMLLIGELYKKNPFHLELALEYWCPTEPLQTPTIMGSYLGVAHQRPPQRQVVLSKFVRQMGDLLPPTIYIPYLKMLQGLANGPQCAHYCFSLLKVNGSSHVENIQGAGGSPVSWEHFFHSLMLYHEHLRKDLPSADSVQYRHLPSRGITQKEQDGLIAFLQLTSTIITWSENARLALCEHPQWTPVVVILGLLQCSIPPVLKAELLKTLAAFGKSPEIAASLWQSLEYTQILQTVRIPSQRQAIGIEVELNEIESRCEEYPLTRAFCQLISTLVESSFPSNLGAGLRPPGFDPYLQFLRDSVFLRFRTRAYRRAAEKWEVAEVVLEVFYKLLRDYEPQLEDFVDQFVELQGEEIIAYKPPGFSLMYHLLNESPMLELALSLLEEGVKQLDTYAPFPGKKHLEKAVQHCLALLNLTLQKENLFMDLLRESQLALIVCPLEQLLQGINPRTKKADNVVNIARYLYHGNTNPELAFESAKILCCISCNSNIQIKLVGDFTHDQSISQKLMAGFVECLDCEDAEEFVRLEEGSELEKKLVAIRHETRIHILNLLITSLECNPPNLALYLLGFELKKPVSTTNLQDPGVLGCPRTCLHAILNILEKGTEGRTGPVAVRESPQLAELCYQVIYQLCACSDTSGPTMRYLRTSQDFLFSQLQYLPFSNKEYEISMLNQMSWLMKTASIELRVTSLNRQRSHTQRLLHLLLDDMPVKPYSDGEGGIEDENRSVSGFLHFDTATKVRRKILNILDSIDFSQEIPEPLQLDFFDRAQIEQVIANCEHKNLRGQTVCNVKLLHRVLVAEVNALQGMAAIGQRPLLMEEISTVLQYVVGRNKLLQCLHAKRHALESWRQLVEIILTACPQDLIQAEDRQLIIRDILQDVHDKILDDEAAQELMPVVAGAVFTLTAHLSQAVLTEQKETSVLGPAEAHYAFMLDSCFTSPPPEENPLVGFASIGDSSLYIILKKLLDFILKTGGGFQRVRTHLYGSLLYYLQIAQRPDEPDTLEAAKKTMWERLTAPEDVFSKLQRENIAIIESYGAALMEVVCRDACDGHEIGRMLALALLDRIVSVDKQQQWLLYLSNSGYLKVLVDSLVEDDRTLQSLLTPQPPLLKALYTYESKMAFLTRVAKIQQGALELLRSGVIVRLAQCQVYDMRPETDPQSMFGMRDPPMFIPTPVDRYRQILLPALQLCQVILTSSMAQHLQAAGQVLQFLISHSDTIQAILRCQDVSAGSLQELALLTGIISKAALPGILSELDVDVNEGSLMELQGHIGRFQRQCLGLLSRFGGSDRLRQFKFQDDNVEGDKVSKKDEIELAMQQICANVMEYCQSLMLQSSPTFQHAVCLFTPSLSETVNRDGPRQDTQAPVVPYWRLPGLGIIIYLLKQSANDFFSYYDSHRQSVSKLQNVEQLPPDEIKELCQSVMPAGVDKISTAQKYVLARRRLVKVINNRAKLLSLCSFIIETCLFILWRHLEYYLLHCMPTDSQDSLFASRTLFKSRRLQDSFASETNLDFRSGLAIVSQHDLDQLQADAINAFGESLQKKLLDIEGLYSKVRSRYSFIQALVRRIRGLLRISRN
inactive: nilotinib -0.014 | [1] 0.004 | dasatinib -0.04 | [2] 0.008 | [3] 0.04 | quisinostat -0.041 | tipifarnib -0.027 | [4] 0.052 | [5] 0.047 | [6] -0.012
